# In all, about 63,000 compounds went through this assay and about 1,100 (1.7%) were called active. Cut-off read from the data, not from the text of the source: active = cytotoxicity above about 50%; inactive = the rest. For the sample, actives were picked, then their nearest neighbours and some compounds at random. Potency and affinity values are given separately.
# Test: HPDE-C7 pancreatic duct cell viability loss – fluorescence, HTS (AID 430);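 note: cells exposed to compound for 48 hours before viability readout; 0% = vehicle and 100% = reference cytotoxic drug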
# Conditions: HPDE-C7 pancreatic duct cells viability, at 10 µM, hits give high values
row,SMILES,cytotoxicity
1,C=CCN1C(=O)C(CC(=O)O)SC1=Nc1c(C)n(C)n(-c2ccccc2)c1=O (stereo not given),-3.1% (inactive)
2,NC1=NC2(CCN(Cc3ccccc3)CC2)n2c(nc3ccccc32)N1,0.8% (inactive)
3,COC(=O)c1ccc(OCC(=O)Nc2nn(-c3ccccc3)nc2C(N)=O)cc1,51.8% (active)
4,COc1ccc(C2(O)CCN(Cc3nnnn3Cc3ccc(C)cc3)CC2)cc1,-4.4% (inactive)
5,CN1CCN(c2ncnc3c2sc2nc(N4CCCC4)c4c(c23)CC(C)(C)OC4)CC1,-7.2% (inactive)
6,O=C(NCc1ccco1)C1CN(S(=O)(=O)c2ccccc2)CCN1S(=O)(=O)c1ccccc1 (stereo not given),-23.1% (inactive)
7,Cn1cccc1CNC(=O)Nc1ccc(Cl)cc1,-23.2% (inactive)
8,COc1ccc(C2CC(=O)C3=C(C2)NC(C)=C(C#N)C3c2ccc(N(C)C)cc2)cc1 (stereo not given),-4.4% (inactive)
9,CC(=O)C1=C(C)NC(SCC(=O)c2ccc(F)cc2)=C(C#N)C1c1ccco1 (stereo not given),79.8% (active)
10,COC(=O)c1ccc(C)c(NC(=O)CN(c2ccc3c(c2)OCO3)S(C)(=O)=O)c1,-6.6% (inactive)
11,CS(=O)(=O)N1CCC(C(=O)N2CCC(Cc3ccccc3)CC2)CC1,1.2% (inactive)
12,COCC(C)NC(=O)c1cc(-c2cccc(OC)c2)on1 (stereo not given),-3.6% (inactive)
13,CCCCNC(=O)c1sc(=S)n2c1[nH]c(=O)c1ccccc12,70.3% (active)
14,CCCc1nc(N2CCOCC2)c(C#N)c2c1CCCC2,-18.8% (inactive)
15,CCOC(=O)C(C)Sc1nc(-c2cccs2)ccc1C#N (stereo not given),59.2% (active)
16,CCCN(C(=O)CSc1nnc(-c2ccoc2C)n1N)C1CCS(=O)(=O)C1 (stereo not given),6.4% (inactive)
17,O=C(CCCCn1c(=O)c2ccccc2n(Cc2ccc(F)cc2Cl)c1=O)NCc1ccco1,2.9% (inactive)
18,O=C(NC1CCCCCC1)c1c(O)c2ccccc2[nH]c1=O,-4.9% (inactive)
19,CCN(CCCNC(=O)CC(C(=O)N1CCc2ccccc21)n1ccnc1)c1ccccc1 (stereo not given),-6.9% (inactive)
20,N#CC1=C(N)Oc2c(ccc3cccnc23)C1c1cccnc1 (stereo not given),62.4% (active)
21,O=C(Cn1c(CO)nc2ccccc21)Nc1cc(C(F)(F)F)ccc1N1CCOCC1,5.6% (inactive)
22,COc1ccccc1C(=O)N1CCN(c2cccc(C(F)(F)F)c2)CC1,60.8% (active)

row,SMILES,cytotoxicity
1,CCOc1ccccc1C1NC(=O)NC(C)=C1C(=O)OC1CCCCC1 (stereo not given),1.9% (inactive)
2,CCOc1ccc2[nH]c(=O)c(CN(Cc3cccs3)C(CC)c3nnnn3C(C)(C)CC)cc2c1 (stereo not given),59% (active)
3,Cc1nc2c(o1)CCc1ccccc1C2N1CCN(C)CC1 (stereo not given),-16.4% (inactive)
4,CCN(CC)S(=O)(=O)c1ccc(Nc2cc(C)nc3ncnn23)cc1,-2.7% (inactive)
5,Cn1c(=O)cc(OCC(=O)N2CCCc3ccccc32)c2ccccc21,-9.1% (inactive)
6,COc1ccc(C/C(O)=C(\C#N)c2nc3ccccc3s2)cc1,46.3% (inactive)
7,COc1ccc(CCn2nnnc2C(CC(C)C)N2CCC(C(N)=O)CC2)cc1OC (stereo not given),-10.9% (inactive)
8,Cc1nnc2n1N=CC=C(C(C)(C)C)S2,-5.2% (inactive)
9,COc1cccc(NC(=O)C2CCCN2C(=O)Nc2cccc(F)c2)c1 (stereo not given),9.8% (inactive)
10,CCN(CC)c1ccc2cc(-c3nnc(-c4ccncc4)o3)c(=O)oc2c1,59.2% (active)
11,O=C(COC(=O)CCOc1ccccc1)Nc1ccc(Cl)cn1,0.1% (inactive)
12,CCOC(=O)c1c(C)n(C)c2cc(Br)c(C(=O)OC)cc12,9.9% (inactive)
13,CCOC(=O)Nc1sc(=S)n(C)c1C,-8.2% (inactive)
14,NC(=O)COC(=O)c1ccc(S(=O)(=O)N2CCCCCC2)cc1,10.2% (inactive)
15,c1ccc2c(c1)oc1c(NCCN3CCOCC3)ncnc12,6.2% (inactive)
16,CCc1nc2sc3c(c2c(=O)n1N)CCC3,1.2% (inactive)
17,COC(=O)c1ccc(-c2ccco2)n1Cc1nc(-c2ccc(OC)c(OC)c2)oc1C,71.6% (active)
18,COc1cccc(-n2nnnc2SCC(=O)c2cc(OC)ccc2OC)c1,-12.2% (inactive)
19,CC1CN(c2nc3ccccc3nc2C(C#N)C(=O)OC2CCCCC2)CC(C)O1 (stereo not given),-26.1% (inactive)
20,CCOC(=O)C1=C(N)n2c(s/c(=C/c3ccco3)c2=O)=C(C(=O)OC)C1c1ccco1 (stereo not given),75.9% (active)
21,Nc1c(Nc2ccccc2)c2ccccc2oc1=O,-3.7% (inactive)
22,N#Cc1c(/N=C/N2CCCC2)oc(-c2ccccc2)c1-c1ccccc1,13.1% (inactive)

row,SMILES,cytotoxicity
1,O=C(Nc1ccccc1N1CCN(C(=O)c2ccc(Cl)cc2)CC1)c1cc2ccccc2o1,-2.7% (inactive)
2,Cc1nc(NC(=O)CSc2nc3cccnc3n2C2CCCCC2)sc1C,9.2% (inactive)
3,Cc1ccc(-c2nnn(CC(=O)N(Cc3cccs3)C(C(=O)NC3CCCC3)c3ccco3)n2)o1 (stereo not given),80.5% (active)
4,Cc1ccc2occ(CN3CCN(c4ccccc4)CC3)c(=O)c2c1,-17% (inactive)
5,CC1CCC(C(=O)NC(C(=O)NCCN2CCC(C)CC2)C(C)C)CC1 (stereo not given),-16.7% (inactive)
6,CCOC(=O)c1ccccc1NC(=O)COC,-3.8% (inactive)
7,O=c1c2ccccc2oc2ncccc12,-24.9% (inactive)
8,CC(=O)Oc1ccc(N2C(=O)C3C(C2=O)C2(C)C=CC3(C)O2)cc1 (stereo not given),-4% (inactive)
9,COc1ccc(CNC(=O)c2csnn2)cc1,-14.5% (inactive)
10,c1coc(CNc2ncnc3sc4c(c23)CCCCC4)c1,-10.2% (inactive)
11,CCNc1sc(C(=O)c2cccs2)c(N)c1C#N,-12.7% (inactive)
12,CCC(Sc1nncn1C)C(=O)Nc1nnc(-c2ccccc2Cl)s1 (stereo not given),3.8% (inactive)
13,CCOC(=O)Nc1ccc(S(=O)(=O)Nn2cnnc2)cc1,-3.3% (inactive)
14,CC(C)CC(=O)Nc1ccc(F)c(Cl)c1,-0.2% (inactive)
15,O=C(Nc1cccc(Cl)c1)N1CCN(Cc2ccccc2)CC1,17.3% (inactive)
16,COCCOC(=O)C(C#N)c1nc2ccccc2nc1N1CCN(Cc2ccccc2)CC1 (stereo not given),8.9% (inactive)
17,CCOC(=O)Nc1cccc(Nc2ccccc2)c1,4.6% (inactive)
18,O=C(Nc1ccc(NC(=O)C2CC2)nc1)c1ccccn1,-20.6% (inactive)
19,Nc1ccc2c(c1)-c1ccccc1S(=O)(=O)N2,14.6% (inactive)
20,O=C(COc1ccc(-c2nnco2)cc1)N1CCN(S(=O)(=O)c2ccc3ccccc3c2)CC1,-10.1% (inactive)
21,CCCCc1ccc(-c2ccc(C)cc2O)nc1,-28.6% (inactive)
